The values that follow come from PubChem BioAssay (NCI).

Structures are written as SMILES. About 79,000 compounds went through this panel and 15% of them were active in at least one assay; those are over-represented in the sample as a whole. Unmarked numbers belong to inactive results. Active and inactive are the calls of the source. Rule as the data show it: active = growth inhibition above about 70%; inactive = the rest.

Experiment [1] in a line: NCI Yeast Anticancer Drug Screen. Data for the rad50 strain (AID 155).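 Also: 0% = growth of vehicle-only cultures of the same strain.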 Particulars: S. cerevisiae rad50 strain growth inhibition, active compounds read high. Summed up:
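Yeast carrying a defined DNA repair defect were exposed to test compounds, and growth was compared with vehicle-treated controls to give percent inhibition.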

A short description of experiment [2]: NCI Yeast Anticancer Drug Screen. Data for the mec2-1 strain (AID 157). Particulars: S. cerevisiae mec2-1 strain, active compounds read high. Summed up:
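mec2-1 yeast strain, carrying an alteration in DNA damage repair or cell cycle control, was exposed to compounds; growth inhibition was measured relative to vehicle-treated controls.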

Experiment [3] in a line: NCI Yeast Anticancer Drug Screen. Data for the sgs1 mgt1 strain (AID 161).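 Also: 0% = growth of cultures given vehicle only.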 Particulars: S. cerevisiae sgs1 mgt1 strain, active compounds read high. Summed up: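 Compounds are added to genetically altered yeast, and growth is compared with cultures given vehicle alone to give percent inhibition.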
The nature of experiment [4]: NCI Yeast Anticancer Drug Screen. Data for the cln2 rad14 strain (AID 165).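 Also: 0% = growth equal to vehicle treated cultures.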 The conditions noted are these: S. cerevisiae cln2 rad14 strain, active compounds read high. Summed up:
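Yeast carrying cln2 and rad14 alterations (cell cycle control and DNA damage repair) were exposed to compounds. Growth inhibition was measured against vehicle-treated controls.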

A short description of experiment [5]: NCI Yeast Anticancer Drug Screen. Data for the bub3 strain (AID 167). The conditions noted are these: S. cerevisiae bub3 mutant strain, active compounds read high. Summed up: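 Compounds were applied to a genetically altered yeast strain carrying a cell-cycle control defect. Growth inhibition was scored against vehicle-treated controls.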
Experiment [6] is described as follows: NCI Yeast Anticancer Drug Screen. Data for the mlh1 rad18 strain (AID 175). Particulars: S. cerevisiae mlh1 rad18 strain growth inhibition, active compounds read high. In short, it runs like this:
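Growth inhibition of the yeast strain was measured after compound exposure and expressed relative to vehicle-treated controls. The strain carries defined defects in DNA damage repair.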

The mark [7] stands for this setting: at 5.0 µM (retest, dose inferred, filed as 0.5).
The mark [8] stands for this setting: at 50.0 µM (retest, dose inferred, filed as 5.0).

For the compound `C/C(=N/NC(=S)Nc1ccc(C)cc1)c1ccccn1`, the growth inhibition is 31% in experiment [1] (setting [7]); 99% (active) in experiment [1] (setting [8]); 79.2% (active) in experiment [1] (at 50.0 µM); 33% in experiment [2] (setting [7]); 99% (active) in experiment [2] (setting [8]); 84.9% (active) in experiment [2] (at 50.0 µM). The growth inhibition in experiment [3] (setting [7]) is 32%; in experiment [3] (setting [8]), 99% (active); in experiment [3] (at 50.0 µM), 88.5% (active); in experiment [4] (setting [7]) it was -15%; in experiment [4] (setting [8]), 99% (active); in experiment [4] (at 50.0 µM), 88.3% (active). Besides, the growth inhibition in experiment [5] (setting [7]) was -7%; in experiment [5] (setting [8]), 99% (active); in experiment [5] (at 50.0 µM), 90% (active); in experiment [6] (setting [7]), 20%; in experiment [6] (setting [8]), 99% (active); in experiment [6] (at 50.0 µM) it was 87.9% (active).
As for `O=C(O)C1C(=O)OC2CCCCC21` (stereo not given), the growth inhibition in experiment [1] (setting [7]) was 0%; in experiment [1] (setting [8]), -4%; in experiment [1] (at 50.0 µM) it was 3.25%; in experiment [2] (setting [7]) it was 1%; in experiment [2] (setting [8]) it was 1%; in experiment [2] (at 50.0 µM) it was -6.45%. The growth inhibition in experiment [3] (setting [7]) was 1%; in experiment [3] (setting [8]), 0%; in experiment [3] (at 50.0 µM), 0.45%; in experiment [4] (setting [7]), -3%; in experiment [4] (setting [8]), 1%; in experiment [4] (at 50.0 µM) it was 69.4%. Further, the growth inhibition in experiment [5] (setting [7]) is 0%; in experiment [5] (setting [8]) it was -3%; in experiment [5] (at 50.0 µM), -0.95%; in experiment [6] (setting [7]), -2%; in experiment [6] (setting [8]), -3%; in experiment [6] (at 50.0 µM) it was -2.4%.
As for `C=C(CN(C)C)C(=O)c1ccccc1`, the growth inhibition in experiment [1] (setting [7]) is -5%; in experiment [1] (setting [8]), 4%; in experiment [1] (at 50.0 µM), 56.6%; in experiment [2] (setting [7]), 8%; in experiment [2] (setting [8]), 41%; in experiment [2] (at 50.0 µM) it was 65%. For the same compound, the growth inhibition is 8% in experiment [3] (setting [7]); 17% in experiment [3] (setting [8]); 56% in experiment [3] (at 50.0 µM); -26% in experiment [4] (setting [7]); 12% in experiment [4] (setting [8]); 9.55% in experiment [4] (at 50.0 µM). For the same compound, the growth inhibition is -20% in experiment [5] (setting [7]); 19% in experiment [5] (setting [8]); 77.7% (active) in experiment [5] (at 50.0 µM); -4% in experiment [6] (setting [7]); 17% in experiment [6] (setting [8]); 74.8% (active) in experiment [6] (at 50.0 µM).
Consider `CC1C[N+](C)(C)C(C)C(=O)C1(c1ccccc1)c1ccccc1` (stereo not given), for which the growth inhibition in experiment [1] (setting [7]) was -9%; in experiment [1] (setting [8]) it was 2%; in experiment [1] (at 50.0 µM), 6.6%; in experiment [2] (setting [7]), -2%; in experiment [2] (setting [8]), 2%; in experiment [2] (at 50.0 µM), 10.9%. Further, the growth inhibition in experiment [3] (setting [7]) was -23%; in experiment [3] (setting [8]), 3%; in experiment [3] (at 50.0 µM), -10.3%; in experiment [4] (setting [7]), -1%; in experiment [4] (setting [8]), -2%; in experiment [4] (at 50.0 µM), -13.4%. Also, the growth inhibition was -4% in experiment [5] (setting [7]); -2% in experiment [5] (setting [8]); 28.2% in experiment [5] (at 50.0 µM); -6% in experiment [6] (setting [7]); -4% in experiment [6] (setting [8]); 19.1% in experiment [6] (at 50.0 µM).
`COc1cccc2c1C(=O)c1c(O)c3c(c(O)c1C2=O)C[C@@](O)(C(C)=O)C[C@@H]3OC1CC([N+]([O-])(Cc2ccccc2)Cc2ccccc2)C(O)C(C)O1` (stereo not given in full): the growth inhibition in experiment [1] (setting [7]) is 79% (active); in experiment [1] (setting [8]), 95% (active); in experiment [1] (at 50.0 µM), 75.6% (active); in experiment [2] (setting [7]), 30%; in experiment [2] (setting [8]), 87% (active); in experiment [2] (at 50.0 µM) it was 23.9%. In addition, the growth inhibition is 48% in experiment [3] (setting [7]); 88% (active) in experiment [3] (setting [8]); 19.2% in experiment [3] (at 50.0 µM); 23% in experiment [4] (setting [7]); 70% (active) in experiment [4] (setting [8]); 22.2% in experiment [4] (at 50.0 µM). Also, the growth inhibition in experiment [5] (setting [7]) is 32%; in experiment [5] (setting [8]), 81% (active); in experiment [5] (at 50.0 µM), 31.7%; in experiment [6] (setting [7]), 70% (active); in experiment [6] (setting [8]), 92% (active); in experiment [6] (at 50.0 µM), 10.8%.
`O=C(OCc1ccccc1)c1ccc(O)cc1`: the growth inhibition in experiment [1] (setting [7]) is 6%; in experiment [1] (setting [8]), 79% (active); in experiment [1] (at 50.0 µM), 96.8% (active); in experiment [2] (setting [7]), -1%; in experiment [2] (setting [8]) it was 85% (active); in experiment [2] (at 50.0 µM) it was 98.3% (active). Further, the growth inhibition was 1% in experiment [3] (setting [7]); 64% in experiment [3] (setting [8]); 98.5% (active) in experiment [3] (at 50.0 µM); 2% in experiment [4] (setting [7]); 39% in experiment [4] (setting [8]); 85.8% (active) in experiment [4] (at 50.0 µM). Also, the growth inhibition in experiment [5] (setting [7]) is 9%; in experiment [5] (setting [8]), 91% (active); in experiment [5] (at 50.0 µM) it was 97.8% (active); in experiment [6] (setting [7]), 2%; in experiment [6] (setting [8]), 88% (active); in experiment [6] (at 50.0 µM), 99% (active).
In the case of `CCC(c1ccc(O)cc1)C(CC)c1ccc(OCC(N)=O)cc1` (stereo not given), the growth inhibition in experiment [1] (setting [7]) is 10%; in experiment [1] (setting [8]), -5%; in experiment [1] (at 50.0 µM), 90.1% (active); in experiment [2] (setting [7]) it was 0%; in experiment [2] (setting [8]) it was -10%; in experiment [2] (at 50.0 µM) it was 80.5% (active). The growth inhibition in experiment [3] (setting [7]) was -16%; in experiment [3] (setting [8]) it was 7%; in experiment [3] (at 50.0 µM) it was 89.8% (active); in experiment [4] (setting [7]), -18%; in experiment [4] (setting [8]) it was -22%; in experiment [4] (at 50.0 µM), 78.8% (active). Also, the growth inhibition in experiment [5] (setting [7]) is -15%; in experiment [5] (setting [8]), 27%; in experiment [5] (at 50.0 µM) it was 93% (active); in experiment [6] (setting [7]), 20%; in experiment [6] (setting [8]), 44%; in experiment [6] (at 50.0 µM), 91.3% (active).
Regarding `CCN(CC)COC(=S)S`, the growth inhibition is 8% in experiment [1] (setting [7]); 99% (active) in experiment [1] (setting [8]); 97.7% (active) in experiment [1] (at 50.0 µM); -3% in experiment [2] (setting [7]); 100% (active) in experiment [2] (setting [8]); 83.1% (active) in experiment [2] (at 50.0 µM). The growth inhibition in experiment [3] (setting [7]) is 11%; in experiment [3] (setting [8]), 99% (active); in experiment [3] (at 50.0 µM) it was 99% (active); in experiment [4] (setting [7]), 5%; in experiment [4] (setting [8]), 97% (active); in experiment [4] (at 50.0 µM), 44%. Besides, the growth inhibition was -11% in experiment [5] (setting [7]); 99% (active) in experiment [5] (setting [8]); 97.3% (active) in experiment [5] (at 50.0 µM); 15% in experiment [6] (setting [7]); 99% (active) in experiment [6] (setting [8]); 98.5% (active) in experiment [6] (at 50.0 µM).
On to `[Cl][Sn]([O][Sn]([Cl])([c]1ccccc1)[CH]1CCCCC1)([c]1ccccc1)[CH]1CCCCC1` (stereo not given), for which the growth inhibition is 6% in experiment [1] (setting [7]); 97% (active) in experiment [1] (setting [8]); 88% (active) in experiment [1] (at 50.0 µM); 7% in experiment [2] (setting [7]); 99% (active) in experiment [2] (setting [8]); 90.3% (active) in experiment [2] (at 50.0 µM). Further, the growth inhibition in experiment [3] (setting [7]) is 12%; in experiment [3] (setting [8]), 99% (active); in experiment [3] (at 50.0 µM) it was 90.8% (active); in experiment [4] (setting [7]) it was -11%; in experiment [4] (setting [8]), 98% (active); in experiment [4] (at 50.0 µM), 90.1% (active). In addition, the growth inhibition in experiment [5] (setting [7]) is 2%; in experiment [5] (setting [8]), 99% (active); in experiment [5] (at 50.0 µM), 89.6% (active); in experiment [6] (setting [7]), 5%; in experiment [6] (setting [8]) it was 97% (active); in experiment [6] (at 50.0 µM), 92% (active).
On to `O=c1c2c(F)c(F)c(F)c(F)c2sc2nccn12`, for which the growth inhibition in experiment [1] (setting [7]) is 15%; in experiment [1] (setting [8]), 100% (active); in experiment [1] (at 50.0 µM), 89% (active); in experiment [2] (setting [7]), 40%; in experiment [2] (setting [8]), 100% (active); in experiment [2] (at 50.0 µM) it was 91.2% (active). The growth inhibition was 2% in experiment [3] (setting [7]); 99% (active) in experiment [3] (setting [8]); 84.8% (active) in experiment [3] (at 50.0 µM); 5% in experiment [4] (setting [7]); 99% (active) in experiment [4] (setting [8]); 90.2% (active) in experiment [4] (at 50.0 µM). Moreover, the growth inhibition in experiment [5] (setting [7]) is 27%; in experiment [5] (setting [8]), 100% (active); in experiment [5] (at 50.0 µM), 89.5% (active); in experiment [6] (setting [7]), 46%; in experiment [6] (setting [8]) it was 99% (active); in experiment [6] (at 50.0 µM), 86.8% (active).
